# Data from the supplement of paper PMC6555819.
# What was measured:
# Assay in all cases: PBM binding z-score (relative to random genomic background probes); higher = stronger binding; sequences stand for … in GC…GCGATTGACAGCGTAGAATGAAGG
# [1] = tested on: PPARg:RXRa DBDmut IVT, anti-RXR (DBD mutation: RXRa K156A/R161A, NR concentration 270 nM, RXRa partner concentration 90 nM)
# Summary of the method: (§1)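 Each nuclear receptor dimer, without ligand, was incubated for 1 h on custom Agilent 4×180K protein-binding microarrays. Binding was detected with antibodies against each partner (one per run), and scanned fluorescence was regression-normalized. The binding z-scores are referenced to random human genomic background probes.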
# [2] = tested on: PPARg:RXRa IVT, anti-PPARg (NR concentration 270 nM, RXRa partner concentration 90 nM)
# Summary of the method: as §1
# [3] = tested on: PPARg DBDmut:RXRa IVT, anti-PPARg (DBD mutation: PPARg1 K132A/R137A, NR concentration 270 nM, RXRa partner concentration 90 nM)
# Summary of the method: as §1
# [4] = tested on: PPARg DBDmut IVT, anti-PPARg (DBD mutation: PPARg1 K132A/R137A, NR concentration 270 nM)
# Summary of the method: as §1
# [5] = tested on: PPARg homodimer (NR concentration 180 nM)
# Summary of the method: as §1
# [6] = tested on: PXR:RXRa (NR concentration 270 nM, RXRa partner concentration 90 nM)
# Summary of the method: as §1
# [7] = tested on: PXR homodimer (NR concentration 270 nM)
# Summary of the method: as §1
# [8] = tested on: RARa:RXR (NR concentration 270 nM, RXRa partner concentration 90 nM)
# Summary of the method: as §1
# [9] = tested on: RARa homodimer (NR concentration 270 nM)
# Summary of the method: as §1
# [10] = tested on: RARb:RXRa (NR concentration 270 nM, RXRa partner concentration 90 nM)
# Summary of the method: as §1
# [11] = tested on: RARb homodimer (NR concentration 270 nM)
# Summary of the method: as §1
# [12] = tested on: RARg:RXRa (NR concentration 270 nM, RXRa partner concentration 90 nM)
# Summary of the method: as §1
# [13] = tested on: RARg homodimer (NR concentration 270 nM)
# Summary of the method: as §1
# [14] = tested on: RXRa DBDmut IVT, anti-RXR (DBD mutation: RXRa K156A/R161A, NR concentration 90 nM)
# Summary of the method: as §1
# [15] = tested on: RXRa homodimer (NR concentration 180 nM)
# Summary of the method: as §1
# [16] = tested on: THRa:RXRa (NR concentration 90 nM, RXRa partner concentration 90 nM)
# Summary of the method: as §1
# [17] = tested on: THRa homodimer (NR concentration 90 nM)
# Summary of the method: as §1
# [18] = tested on: VDR:RXRa (NR concentration 270 nM, RXRa partner concentration 90 nM)
# Summary of the method: as §1
# [19] = tested on: VDR homodimer (NR concentration 270 nM)
# Summary of the method: as §1
Sequence,PBM binding z-score [1],PBM binding z-score [2],PBM binding z-score [3],PBM binding z-score [4],PBM binding z-score [5],PBM binding z-score [6],PBM binding z-score [7],PBM binding z-score [8],PBM binding z-score [9],PBM binding z-score [10],PBM binding z-score [11],PBM binding z-score [12],PBM binding z-score [13],PBM binding z-score [14],PBM binding z-score [15],PBM binding z-score [16],PBM binding z-score [17],PBM binding z-score [18],PBM binding z-score [19]
ACTCTTAGTTGACTTAGGGCAACCGATACGACGC,0.723,0.491,1.1,1.39,0.782,0.578,0.291,0.777,0.704,1.04,1.01,0.837,0.667,0.736,0.605,1.52,0.885,0.416,0.184
TCTAGTTGGTGAAAGGTCACACACTCGAAATGCG,2.69,5.86,2.76,2.05,7.7,5.97,2.06,7.3,4.58,4.79,4.86,6.24,5.72,1.95,7.42,3.97,2.01,4.89,2.58
CGAACTAGGTCATCCAGGCCAGTGAATACATTGA,7.88,8.53,3.15,2.65,2.08,1.61,0.572,2.4,0.167,3.91,3.18,4,4.59,2.18,2.85,3.23,1.19,3.97,1.33
TAGCCTAGGTCATGCGCGCCAGTATAGTGTCGGC,2,3.17,0.974,0.266,2.85,1.55,-0.618,2.62,-0.473,3.74,3.06,4.02,4.19,0.635,3.16,3.17,1.27,2.05,0.448
ATCTCTGGGTAAAGATAGTTCAGTGAATGCAAAT,1.83,1.65,1.05,1.76,0.681,1.17,0.829,0.549,1.1,0.828,1.1,0.61,0.989,-0.0472,0.123,0.544,-0.18,0.896,0.45
CCTATTAGTTCACCATAAGGGCAACCGAAGCTCG,0.837,0.596,0.806,0.145,1.92,2.63,1.48,2.33,1.26,3.21,3.48,4.31,2.61,2.82,1.69,3.37,1.73,2.6,2.41
AGAACGAGGGTACGCTGAGTTGATAGCAGAGTAG,1.48,0.725,0.215,0.0529,-0.458,0.223,0.15,-0.0408,-0.807,0.364,-0.336,0.424,0.303,0.994,0.16,0.2,-0.484,1.15,2.14
ACTATTAGTTGAGACGAGGGCAACCAATAGGTTG,0.183,0.992,0.202,0.799,0.0729,1.75,0.385,1.5,0.723,1.09,1.29,0.956,0.987,0.665,0.753,2.89,0.217,0.987,0.676
CCTTACGGGTCACTGACCGGTTATAGCATTTGGA,3.02,3.86,1.44,-0.432,2.45,2.93,0.0567,3.72,1.71,3.96,3.25,5.43,4.56,1.45,4.82,2.56,0.389,3.34,0.995
CATACAGGGTCAGCTAGGCCAGATTAGGGACGGC,1.11,1.98,0.335,-0.106,1.45,2.26,-0.138,3.04,0.588,3.91,3.37,4.39,4.22,1.47,4.12,3.18,1.09,3.94,0.951
ATCGAAAGCTCGAGGTGAGTATAGAGAAAGGGAA,-0.98,0.455,0.71,0.162,-1.14,-0.37,-0.567,-0.162,-0.838,0.00915,-0.503,0.0363,0.189,-0.888,-0.0727,0.963,-0.199,-0.459,-0.71
GCAGACGGGTGAAACGCAGGTAACTCAGGGTGGC,-0.241,-0.0586,-1.33,-0.958,-0.685,-0.244,-0.933,0.253,-0.996,0.14,-0.28,0.482,-0.283,-1.07,0.49,1.3,-0.706,-0.555,-0.68
CCTGCTAGGTCAATGATCAGCTAAAGCAGCTCGC,4.45,3.19,-0.369,-0.701,1.17,0.559,-0.751,1.13,-0.385,3.62,2.32,3.18,4.16,1.82,1.83,1.99,-0.185,0.447,-0.421
CCTAGTTTGTCAGGAGGTCACACACCGGATATGA,1.14,2.9,1.37,1.6,4.45,4.63,1.7,5.02,2.79,3.46,4.01,4.61,3.87,1.93,4.52,3.62,2.87,4.19,3.26
CAAACTAGGTCACAGAGGTCTAAGTCCGTGCGTA,8.53,8.91,1.68,1.67,0.929,2.54,0.546,2.8,0.421,4.13,3.5,4.44,4.87,1.85,3.76,3.54,1.82,4.9,1.87
CCCGCTAGGTCAATGGTCAGCTAAAGCAGCTCGC,4.1,3.83,-0.504,-0.484,1.55,1.09,-0.582,1.91,-0.541,3.78,3.03,3.62,4.76,1.28,2.37,2.27,0.886,1.02,-0.00101
ATATTTAGGTTAAGGGTCATTCAGGTTGGTTCGC,6.47,7.1,5.34,5.2,5.4,5.69,3.67,5.96,5.28,3.68,4.22,4.81,3.84,2.51,5.68,3.95,3,5.46,5.16
ACAGACTGGTGAGTGAAGGTAACTCAGCTGGACG,-0.695,-0.409,-0.15,-0.348,0.0199,-0.565,-0.163,-0.434,-0.0964,-0.281,-0.42,-0.303,-0.112,-0.514,-0.182,0.0338,-0.517,-0.365,-0.299
AGCTCTAGGTAACCAAGTTCAGTGAATGCCGAAC,3.96,2.07,-0.276,-0.0149,0.421,1.53,1.74,0.198,-0.119,0.793,1.25,0.159,0.348,0.428,0.269,1.14,0.629,3.88,2.43
GCTCGGAGGACAAGATCAGAGCTTTGTCCGTAGA,-0.785,-0.327,-1.13,-1.46,-1.73,-0.776,-0.689,-0.823,-1.48,0.581,-0.303,-0.459,0.204,-0.708,-0.639,0.191,-0.651,-0.806,-0.587
ATAGGTAGGTTAAGGGTCATTCAGGTTGGTTCGC,3.71,5.35,3.33,1.88,4.75,5.63,3.61,6.1,3.3,3.83,4.42,5.12,3.74,2,6.15,3.71,2.58,5.65,4.7
CCTAGCAGGCCAGGGTCATTCAAGCATTTCGCTT,0.315,0.694,-0.751,-1.91,1.59,3.11,-0.0887,3.29,-0.222,2.57,2.54,2.93,1.89,1.62,3.35,2.93,0.719,3.48,2.77
CTCGAAAGGTCGGTTGAGGTGGGTATACGGATAA,-0.182,0.818,-0.122,-0.109,1.13,2.08,0.36,1.53,0.507,2.99,1.83,2.28,2.25,0.695,1.86,4.1,0.422,1.63,1.06
GCTCGGAGGACTAGGTCAGAGCTTTGTCCGTAGA,2.42,2.73,-1.06,-1.65,-0.329,-0.496,-0.984,-0.285,-1.53,1.27,1.4,0.32,0.804,-0.871,-0.228,0.731,-0.465,-0.562,-0.906
GCTAGTTGGTCAATAAAAGGTCACACACCGGTCG,1.64,3.07,0.532,0.266,4.72,5.3,1.4,5.89,3.47,4.33,5.51,6.07,5.18,0.854,5.51,3.66,1.83,4.16,2.11
ACTAGCAGGCCAAGTTTGGGACACTCAAACAAAG,0.573,0.235,-0.681,-1.33,-0.893,-0.655,-0.694,-0.143,-0.864,0.366,0.289,0.191,0.555,-0.499,-0.592,1.45,0.404,-0.55,-0.549
GCGACTGGGGCAAGGCAGGTTACCATAAGGTTGG,3.58,3.12,0.704,-0.934,0.688,0.207,-0.567,0.854,-0.915,0.95,1.16,0.436,0.635,-1.16,0.144,2.41,0.0224,-0.166,-0.42
GCTATTAGTTGAAAGGACAACCGAATGATTCTCG,0.447,-0.166,0.553,0.18,0.735,-0.372,0.0666,-0.189,1.02,1.32,1.25,0.533,1.2,0.922,0.0459,0.487,0.292,-0.113,0.311
CATACAGGGTCAGCTATGCCAGAGTAGGGACGGC,0.895,2.38,0.429,0.135,0.969,2.18,-0.0786,3.05,0.191,4.03,2.98,4.2,4.27,1.55,4.14,2.75,0.818,2.78,1.06
CAAATTAGGTCACCGGAAGGTCAAAGTCCGCATG,8.26,8.72,5.54,4.55,7.17,6.18,1.78,7.5,2.54,5.54,5.53,8.32,7.57,2.34,6.18,4.78,3.89,5.86,3.8
